# The full ranking holds about 33,000 sequences; the median of “E-score (-0.5 to 0.5)” is about -0.035, and the highest 2% start at about 0.35. This is one part of a sample in which the highest values are shown more often than they occur.
# Molecular target: T1, Pdr3 (UniProt P33200)
# T1 sequence: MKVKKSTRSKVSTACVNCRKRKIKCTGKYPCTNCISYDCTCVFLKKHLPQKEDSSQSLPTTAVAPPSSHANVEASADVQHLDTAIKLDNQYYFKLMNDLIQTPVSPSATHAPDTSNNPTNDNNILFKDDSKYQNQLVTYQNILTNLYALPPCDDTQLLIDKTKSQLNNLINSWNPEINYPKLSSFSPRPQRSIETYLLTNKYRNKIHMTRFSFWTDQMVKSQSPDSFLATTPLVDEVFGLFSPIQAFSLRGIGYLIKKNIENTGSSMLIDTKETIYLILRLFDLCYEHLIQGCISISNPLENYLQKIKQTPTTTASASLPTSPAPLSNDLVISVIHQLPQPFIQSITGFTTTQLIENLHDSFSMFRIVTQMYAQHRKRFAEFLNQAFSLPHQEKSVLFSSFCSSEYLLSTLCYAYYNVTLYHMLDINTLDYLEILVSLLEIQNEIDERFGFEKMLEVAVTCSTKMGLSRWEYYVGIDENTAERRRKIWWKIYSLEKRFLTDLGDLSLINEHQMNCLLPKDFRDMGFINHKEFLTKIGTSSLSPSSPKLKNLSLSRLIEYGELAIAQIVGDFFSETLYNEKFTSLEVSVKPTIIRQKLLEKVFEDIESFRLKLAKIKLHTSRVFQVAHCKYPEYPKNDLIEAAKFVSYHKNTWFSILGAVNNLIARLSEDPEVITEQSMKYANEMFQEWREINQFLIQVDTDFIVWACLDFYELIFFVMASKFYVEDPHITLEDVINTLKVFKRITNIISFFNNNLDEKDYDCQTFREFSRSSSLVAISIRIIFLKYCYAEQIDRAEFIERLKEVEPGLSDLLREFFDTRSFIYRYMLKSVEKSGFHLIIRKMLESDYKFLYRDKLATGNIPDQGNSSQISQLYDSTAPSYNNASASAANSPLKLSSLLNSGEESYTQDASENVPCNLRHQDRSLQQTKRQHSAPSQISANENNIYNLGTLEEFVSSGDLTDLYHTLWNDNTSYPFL
# Assay: PBM E-score (8-mer binding enrichment) (E-score (-0.5 to 0.5)); higher = stronger / more preferred TF binding
# Settings: protein concentration: 200 nM; construct: GST-full length
# Experimental: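 Universal 'all 10-mer' protein binding microarrays (Agilent AMADID 015681) probed with GST-tagged S. cerevisiae TFs (full-length or DBD) made by in vitro transcription/translation (PURExpress), about 100-200 nM. Bound TF was detected with fluorescent anti-GST. Each ungapped 8-mer (which stands for itself and its reverse complement) is scored by the PBM enrichment score (E-score), a modified Wilcoxon-Mann-Whitney statistic from -0.5 to +0.5, computed with the Universal PBM Analysis Suite. Scale: above 0.35 generally sequence-specific binding.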
row,Sequence,PBM E-score
1,GGCCGGTA,0.274
2,CCACTGCA,-0.0534
3,CGGGAATC,0.334
4,AACCGGGA,0.243
5,TCGCTTCA,-0.114
6,CCCCTTTC,0.00738
7,GGTTCCGA,0.476
8,AGGAAAGA,-0.167
9,ACCCCGGC,0.153
10,CGCGGGGC,0.304
11,ATGGAAGA,-0.243
12,ACGGATCC,0.445
13,ATGTGGTA,-0.0392
14,CACTAAGG,-0.0887
15,GGCGGCGA,0.243
16,CTTCCGCA,0.307
17,GCGGCCGA,0.222
18,AGGAAGGC,-0.185
19,CGAGGTCC,0.299
20,CGCGCGGA,0.383
21,AATCTGCT,-0.15
22,CATACGGC,0.143
23,CCGAGCCG,0.359
24,ACAACGGA,0.375
25,GGGAACGA,0.0381

row,Sequence,PBM E-score
1,AACCCGGC,0.289
2,AATCGGAG,0.276
3,ACGGGAAA,0.277
4,CCGCTAGG,0.0934
5,CGGAATAG,0.418
6,CCCAGATC,-0.145
7,CGCGAAAC,-0.00744
8,CTGTTCCC,0.0618
9,ACCGGGGC,0.224
10,CTTTTTTA,-0.0672
11,AGGGATCC,0.196
12,GACAGAAC,0.0194
13,CTCCGGAG,0.476
14,TACCGATA,0.0617
15,AAACTCTT,-0.264
16,ACTGTGAG,-0.0549
17,CCTGGTCA,-0.169
18,CTCGCAAA,-0.131
19,ACGTCAGG,-0.326
20,CACTCAAC,-0.0691
21,GATCCCGA,0.317
22,ATCCGGAA,0.464
23,GCGGGATA,0.322
24,CGGAAACA,0.451
25,TAACACGA,0.0333

row,Sequence,PBM E-score
1,CGCGGGCC,0.379
2,AAGACTAC,-0.188
3,GTAACGCA,0.0163
4,ATTCCGCC,0.417
5,AGTCAAAA,-0.104
6,GCGCCGGA,0.384
7,CCGGAAGA,0.403
8,CCATTCAG,0.0183
9,AGTTCCTG,-0.0933
10,ACGGAGCC,0.305
11,GATCCCGC,0.371
12,CCGGAACC,0.476
13,GTATCTGA,-0.146
14,ATAAGGTG,-0.0163
15,ACGGGAAC,0.33
16,CTAGGTTC,0.154
17,AAAGCTCA,-0.213
18,CGCAACTA,0.0897
19,ATCTCCTA,-0.245
20,CCCGCGCA,0.288
21,CCTCGGCA,0.238
22,GGGCCCAA,0.0863
23,AGGTCTAA,-0.0213
24,ATCGGTTC,0.192
25,TTGGGAAA,0.0633

row,Sequence,PBM E-score
1,CGCCGACC,0.135
2,GTTTCCCA,0.0393
3,GCCGTGAC,0.133
4,ACGTCCCG,0.279
5,ATGCGGAG,0.0777
6,ATGTTCCG,0.48
7,ATCCGGCG,0.323
8,ACGGAAAA,0.403
9,GAAAAGGA,0.0166
10,CCGGATTA,0.385
11,AGCAACCT,-0.0661
12,GAGCGGGC,0.113
13,AGATTACA,-0.107
14,ATCGACCA,-0.176
15,GATTTAAA,-0.159
16,ATTTCCAC,0.131
17,CGCCGGCC,0.32
18,TCGGAACA,0.483
19,CACCCAAG,-0.071
20,ATCGGACA,0.221
21,ATGAGCTG,-0.0649
22,ATCCGCAT,0.267
23,AAACGGAG,0.184
24,CTTCGCGC,0.274
25,AGCATAAG,-0.0742

row,Sequence,PBM E-score
1,CGGAAAAA,0.403
2,GTGCCCAA,-0.0202
3,AGCCCGGG,0.383
4,AGTGTTCG,-0.0373
5,TCGCCACA,-0.00326
6,CCGGAGAA,0.385
7,AAAGTCTC,-0.186
8,AATTCGAT,0.0319
9,GGTCGGAC,0.15
10,CCCGCCAC,0.254
11,AACTTAAT,0.115
12,AGGGAAGC,-0.0866
13,ATGCGCGG,0.355
14,CAAGGAAC,0.161
15,GGCCGGGA,0.39
16,ATAGATTA,-0.0055
17,GTCCGGGA,0.353
18,CTACTTGA,-0.238
19,GAGGATCC,0.235
20,CCGTGTCC,0.356
21,ACTACGCA,-0.236
22,CCGATGGC,0.175
23,ACTGACCG,-0.00211
24,GACCAATA,-0.0553
25,CCGGGACG,0.365

row,Sequence,PBM E-score
1,AGCGGAAT,0.392
2,AGGAAACG,-0.0809
3,ATCCGTGC,0.267
4,CCTGAAGA,-0.0192
5,CAGGAGAG,-0.174
6,CATTTCTC,0.0391
7,TACGGGAA,0.261
8,CCTCGGAA,0.442
9,CTTCTGGA,-0.0291
10,GTCCGAAA,0.264
11,AGGGAATC,0.00236
12,AAGCGCGT,-0.113
13,ATCACCCC,0.0523
14,AGTGCGGA,0.377
15,AATCGTCA,-0.112
16,CCCCCGGC,0.037
17,AACCCGCC,0.165
18,AGCGCGGA,0.331
19,AGGAAGAC,-0.246
20,ACACTCCG,0.204
21,AGATCTCC,0.0532
22,ACCGTTCT,-0.0192
23,ACAAAGTA,-0.0427
24,TGCGGGAA,0.313
25,TAACGGGA,0.237

row,Sequence,PBM E-score
1,AATTCAGC,0.0247
2,AAATTCCG,0.418
3,CCGTGGAC,0.274
4,CTTCCCGA,0.291
5,AGGATCAC,-0.231
6,CGGAACCA,0.483
7,AGCGGTCC,0.0698
8,ACCCGGGT,0.446
9,CCGGCACG,0.279
10,GGCGGGAC,0.295
11,CAACGGAG,0.307
12,CGTTCGGC,0.171
13,CCGGAATC,0.471
14,GCGTGTCC,0.201
15,CGGGAATA,0.331
16,CGTCGGAC,0.252
17,GTCCGTTA,0.321
18,ATCTCGGG,0.278
19,AGTCCGGA,0.422
20,GGATCTCA,0.0621
21,GGCGGGCA,0.219
22,AATCCGCC,0.17
